From PubChem BioAssay (EPA / NIEHS)
Values joined by “and” are separate entries in the source; they are usually repeats but may differ in a detail not shown here. Equal entries are not always repeated. Some structures have more than one record in an assay (separate samples or runs), and their calls can disagree. Active and inactive are the calls of the source. How the source made its calls: active means hit-call score of the fitted dose curve at least 0.9, where 1 is the maximum; inactive means score below 0.9.

Read-out: Tissue plasminogen activator (tPA), PLAT (gene 5327)
Assay: BSK_BE3C_tPA: BioMAP Diversity Plus: BE3C Assay for Tissue plasminogen activator (tPA) Biomarker Activity (AID 2283041);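 on outcome: tPA level quantified by ELISA one day after compound addition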
Conditions: primary human bronchial epithelial cells; actives raise or lower the signal
Procedure, shortened: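 Bidirectional curve fitting relative to DMSO defined activity, with tPA detected by ELISA in chemically treated human bronchial epithelial primary cells at 24 hours.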

SMILES | AC50 | outcome
CCCCCCCCCCCCN1CCCC1=O | 15.4 µM (active) | –
CCCOC(=O)c1ccc(O)cc1 | – | inactive
CC(=O)NC1(c2cccc(F)c2)CCN(CC[C@@]2(c3ccc(Cl)c(Cl)c3)CN(c3ccccc3)C(=O)CO2)CC1 | 16.6 µM (active) | –
CCc1nn(C2CCCCC2)c2cc(C3(C#N)CCC(C(=O)O)CC3)ccc12 (stereo not given) | – | inactive
ClC1=C(Cl)C(Cl)(Cl)C(Cl)=C1Cl | 6.77 µM (active) | –
C[C@@H]1C[C@H]2[C@@H]3CCC4=CC(=O)C=C[C@]4(C)[C@@]3(F)[C@@H](O)C[C@]2(C)[C@@]1(O)C(=O)COP(=O)(O)O | 478 nM (active) and 416 nM (active) | inactive
CCCCCCCCC(=O)O | – | inactive
NC(=O)N1C(=O)C(C(=O)c2cc(Cl)cs2)c2cc(F)c(Cl)cc21 (stereo not given) | 2.33 µM (active) | –
CC(C)(C)CC(C)(C)c1ccc(O)c(-n2nc3ccccc3n2)c1 | – | inactive
c1ccc2c(c1)ccc1ccccc12 | – | inactive
CN1CCC[C@H]1c1cccnc1 | – | inactive
CCOC(=O)CC(O)(CC(=O)OCC)C(=O)OCC | – | inactive
O=c1c(-c2ccc(O)cc2)coc2cc(O)ccc12 | – | inactive
CCCCCCCCCCCCCC[N+](C)(C)C | 0.883 µM (active) | –
CCCCCCCCOC(=O)CCCCCCCCC(=O)OCCCCCCCC | – | inactive
OC1CCCCC1 | – | inactive
CCc1ccc(CCOc2ccc(CC3SC(=O)NC3=O)cc2)nc1 (stereo not given) | – | inactive
COCC(C)OCC(C)O (stereo not given) | – | inactive
N#C[C@@H]1CC(F)(F)CN1C(=O)CNC1CC2CCC(C1)N2c1ncccn1 (stereo not given in full) | – | inactive
